The list is not random: actives were taken first. Their share in the collection is about 2.3%.
CHT block: inhibitors of human choline transporter CHT. Q9GZV3. CHT-expressing cells, membrane potential dye, choline response; active compounds read low. B-score at 10 µM. actives 0.86% (n = 310,000). AID 488975;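 active = B-score over 3 SD under the library average, and starting fluorescence ratio not unusually high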;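 note: choline stimulus applied at its EC90 after an EC20 pre-addition; B-score computed on integrated fluorescence ratio after choline addition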
ANO1 activ: mouse TMEM16A channel activation, primary screen; Q8BHY3; HEK293 TMEM16A/YFP-H148Q/I152L, iodide quench fluorescence; active compounds read low; B-score at 10 µM; actives 0.3% (n = 340,000); AID 623877;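 active = fluorescence-ratio B-score plate-corrected deviation score at least 3 library SD below zero, with starting fluorescence score within 5 deviations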;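 note: channel opened by trigger with iodide after compound preincubation; score built on the fluorescence ratio of max minus min over baseline; more negative score means more quench and so TMEM16A activation or potentiation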
ANO1 block: mouse TMEM16A channel inhibition, primary screen; HEK293 TMEM16A/YFP iodide influx fluorescence, ionomycin; normalized B-score (activity score, 25-100; higher = stronger inhibition) at 10 µM; actives 1.2% (n = 310,000); AID 588511;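 active = ratio plate-corrected score three or more library SD toward inhibition, starting fluorescence score within five deviations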;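 note: score derived from kinetic fluorescence span divided by baseline fluorescence per well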
CHT allo act: human CHT allosteric activation; Q9GZV3; CHT-expressing cells, membrane potential dye, choline EC20; active compounds read high; LV-AA mutant CHT in HEK293 cells; B-score at 10 µM; actives 0.49% (n = 310,000); AID 488977;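 active = initial fluorescence not abnormally high and integrated response B-score, plate-corrected, over 3 SD above library mean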
CHT act confirm: human CHT activation, confirmatory screen; shares compounds with CHT allo act; CHT-expressing cells, membrane potential dye fluorescence (FDSS); % of choline EC20–EC90 response window; HEK293 expressing CHT LV-AA mutant; choline added at its EC20; activation, % at 10 µM; actives 91% (n = 2,500); AID 504833;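 active = primary screen active, with duplicate mean activation above negative control mean plus 3 SD, cut at about 11% in these data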
HEK293 MP dye: counter-screen for CHT activators: effect in parental HEK293 cells | shares compounds with CHT allo act | membrane potential dye fluorescence (FDSS); measured after EC20 choline addition | ratio readout change at 10 µM, hits read low | actives 62% (n = 2,500) | AID 623908;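 active = duplicate-averaged ratio beyond 3 SD from buffer wells, up or down, though filed actives are nearly all decreases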
A number is an active result; – = inactive; · = not tested or not shown.

SMILES	CHT block	ANO1 activ	ANO1 block	CHT allo act	CHT act confirm	HEK293 MP dye
CCN(CC)CCCNc1ncnc2ccccc12	–	–	–	7.81	60.8	-66
CCOC(=O)c1ccc(-c2c(-c3ccccc3OC)sc3cc4c(cc23)OCO4)cc1F	·	–	·	·	·	·
CC(=O)c1cccc(Nc2nc(=O)c3cccnc3s2)c1	–	–	–	7	48	-44
CCn1cc(S(=O)(=O)c2ccc(OC)cc2)c(=O)c2cc(F)c(N3CCN(C)CC3)cc21	–	–	–	–	59	-48
CCc1ccc(-c2csc3[n+]2CCN3C(C)=O)cc1	–	–	–	–	41.2	–
COc1ccc(Br)cc1/C=N/NC(=O)c1cc(OC)c(OC)c(OC)c1	–	–	–	–	·	·
N#Cc1c(=O)c2nc(NCc3ccccc3)ncc2n2ccccc12	–	–	–	–	24	-40
Cc1n(CC(=O)c2ccc(F)cc2)c2ccccc2[n+]1C	–	–	–	–	·	·
Cc1ccccc1OCCC(=O)N(CC(C)C)c1c(N)n(Cc2ccccc2)c(=O)[nH]c1=O	·	–	·	·	·	·
CCc1ccc(-n2cc(-c3ccc(F)cc3)[n+]3c2SCCC3)cc1	–	–	–	14	82	–
CC(OC(=O)c1cc2sccc2n1C)C(=O)NCc1cccs1 (stereo not given)	–	–	–	–	·	·
CCN(C(=O)c1cccc(S(=O)(=O)N(C)C)c1)C12CC3CC(CC(C3)C1)C2	–	–	–	9.7	14	–
NCCc1ccc(O)c(O)c1	–	–	–	–	·	·
Cc1cc2[nH]c(=O)c(=O)[nH]c2cc1S(=O)(=O)Nc1ccccc1F	–	–	–	7.73	–	–
Cc1ccccc1OCCC(=O)OCC(=O)NC1CCS(=O)(=O)C1 (stereo not given)	–	–	–	–	·	·
Cc1cc(NC(=O)CSc2ccc3nnc(-c4ccccn4)n3n2)no1	–	–	–	8.08	46.8	-43.3
NC(=O)CC[C@H](NC(=O)c1ccc(F)cc1)C(=O)OCC(=O)NCc1ccc2c(c1)OCO2	·	–	·	·	·	·
O=C(COC(=O)CNC(=O)c1ccccc1F)NC1CC1	·	–	·	·	·	·
CN(C)c1ccc(-c2nc3cnccn3c2Nc2ccc3c(c2)OCCO3)cc1	–	–	–	7.09	59.2	-22.8
CC(=O)c1cccc(NC(=O)CN2C(=O)NC(C)(C)C2=O)c1	·	–	·	·	·	·
Cn1c(C(=O)NCCCN2CCCCCC2)cc2c(=O)n(C)c3ccccc3c21	–	–	–	–	·	·
CC(=O)N1CC[n+]2c(-c3ccc(Cl)cc3)csc21	–	–	–	–	46.8	-23
Cc1cc(C)n2c(Nc3ccc4c(c3)OCCO4)c(-c3ccccc3)nc2n1	–	–	–	10.7	14.0	-34.4
O=C(CC1C(=O)NCCN1Cc1ccccn1)NCCc1ccccc1F (stereo not given)	–	–	–	–	·	·
COc1ccccc1CN1C[C@@H]2C[C@@H](c3ccccc3OC)N3CCC[C@@]23C1=O	–	–	–	–	·	·
SMILES	CHT block	ANO1 activ	ANO1 block	CHT allo act	CHT act confirm	HEK293 MP dye
CCCCn1c(N)c(N(CCC(C)C)C(=O)C2CCCC2)c(=O)[nH]c1=O	·	–	·	·	·	·
CCOc1ccc(N2C(=O)CC(NCc3ccc(S(N)(=O)=O)cc3)C2=O)cc1 (stereo not given)	–	–	–	–	·	·
CCOC(=O)c1nnn2c1nc(N1CCN(C)CC1)c1ccccc12	–	–	–	8.61	58.1	-67.4
CCN1CCN(Cc2cc(=O)oc3ccc(C)cc23)CC1	–	–	–	–	44	-46
Clc1ccc(-c2c[n+](Cc3ccc(Cl)cc3Cl)c3n2CCCCC3)cc1	–	–	–	28	67	–
C/C(=N\NC(=O)c1nnn(-c2nonc2N)c1CN1CCC(C)CC1)c1cccc(Br)c1	–	–	–	–	15.8	–
CCn1c(=N)n(CC(O)COc2cccc(C)c2)c2ccccc21 (stereo not given)	–	–	–	–	·	·
COC(=O)c1ccccc1NC(=O)CSc1nc(NC(=O)c2ccccc2)c2c(C)c(C)oc2n1	–	–	–	8.42	–	–
Nc1cccc(-c2c[nH]c3ncc(-c4cccnc4)cc23)c1	·	–	·	·	·	·
CCc1cc(CNC(=O)c2ccc(OC3CCN(CCc4ccccc4)CC3)cc2)on1	–	–	–	6.5	–	-25
